Compound activity (PubChem BioAssay)
Pf apPOL inh = Pf-apPOL DNA polymerase inhibition | Recombinant Pf-apPOL, molecular beacon fluorescence, 1.5 h | inhibition, % at 10 µM | 210,000 compounds, 0.25% hits | AID 1794808
mHTT CaM bind = inhibitors of human mutant huntingtin-calmodulin interaction | inhibition, % at 15 µM | 190,000 compounds, 3.6% hits | AlphaScreen His-mHTT/GST-CaM binding, luminescence | P42858;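 further: 0% = both proteins with DMSO and 100% = one protein alone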
* = called active by the depositor; / = no result shown. The full list was thinned out, with hits kept by preference. No stated cut-off is given here; in the data, active means inhibition above about 50%; inactive means the rest.

SMILES	Pf apPOL inh	mHTT CaM bind
CCN(CC)c1cc2c(c3c1ccn3C)C1CCC2C1 (stereo unspecified)	-1.4	41.0
O=C1CCCC2=C1C(c1cc([N+](=O)[O-])ccc1O)C1=C(CCCC1=O)N2	-7.7	-1.0
COc1cc(C=Nc2ccc(Nc3ccccc3)cc2)c([N+](=O)[O-])cc1OC	0.5	96.0*
Cc1ccccc1C(=O)Nc1ccc(S(=O)(=O)N2CCC(C)CC2)cc1	-0.6	-4.7
CSc1cccc(NC(=O)N2CCN(C)c3ccccc32)c1	-4.4	80.4*
Cc1cc2nc(-c3cccs3)cc(C(=O)N(C)Cc3ccccc3)c2cc1C	-6.6	-17.9
CCc1nc2c(NC(=O)c3ccc(OC)c(F)c3)cccn2n1	0.8	-1.2
O=C(CN1CC(c2nc(Cc3ccccc3)no2)C1)c1ccc(Cl)cc1	20.3	56.9*
O=C1NC(=O)N(c2cccc(C(F)(F)F)c2)C(=O)/C1=C/c1ccc(O)cc1	-0.3	52.0*
CCc1nc2c(NC(=O)c3ccc(C(F)(F)F)cc3)cccn2n1	-0.4	54.5*
Cc1c(Cl)cccc1NC(=O)C1CCCN(c2nnc3ccccn23)C1 (stereo unspecified)	-6.8	9.1
Cc1ccc(-n2c(O)c(C=C3C=CC=N3)c(=O)[nH]c2=O)cc1	-0.3	12.0
C=CCn1c(SCC(=O)N2CCC(C)CC2)nc2scc(-c3ccccc3)c2c1=O	-3.7	1.7
CCN(CC)CCC(c1ccc(N(C)C)cc1)c1c(OC)cc(OC)c2c1OC(=O)CC2c1ccc(N(C)C)cc1 (stereo unspecified)	0.4	100.6*
COc1ccc(S(=O)(=O)Nc2c(C(C)C)cccc2C(C)C)cc1OC	-3.6	0.0
Cc1noc(-c2ccc(=O)n(Cc3ccccc3F)n2)n1	-0.5	-6.9
COc1ccc(OC)c(C2=C/C(=C\c3ccc(Br)cc3)C(=O)O2)c1	1.5	-20.0
CSc1nnc2c(n1)OC(c1ccc(Cl)cc1)N(C(C)=O)c1ccccc1-2 (stereo unspecified)	7.2	54.0*
Cc1cccc(N(C)C(=O)c2ccc3c(c2)N(S(C)(=O)=O)CC3)c1	4.1	0.0
Cc1ccccc1NC(NC(=O)Cc1ccccc1)C(Cl)(Cl)Cl (stereo unspecified)	-8.0	-17.0
COc1cc(Br)c(S(=O)(=O)N2CCN(c3ccc(C)c(C)c3)CC2)cc1OC	0.9	53.4*
CCC(C)NC(=O)c1cnn2c(C)c(Cc3cccc(Br)c3)c(C)nc12 (stereo unspecified)	-3.6	74.0*
CCC(=O)Nc1nc(-c2ccc(F)cc2)cs1	-6.0	-6.5
Cc1cc2c(N3CCCC(C(=O)NCc4cccc(Br)c4)C3)nccc2s1 (stereo unspecified)	-2.3	27.9
O=C(c1c(Cl)nc(Cl)c(Cl)c1Cl)N1CCOCC1	-1.4	-4.0
SMILES	Pf apPOL inh	mHTT CaM bind
COc1ccc2c(c1)C1(NC(=O)c3ccccc3N1)C(=O)N2 (stereo unspecified)	-6.7	15.0
COC(=O)Cc1cc(OC)c(OC)cc1[N+](=O)[O-]	-0.9	0.9
Cc1ccc(C(c2ccc(C)o2)c2cc3c(cc2[N+](=O)[O-])OCCO3)o1	-6.0	56.0*
CCCCC(=O)Nc1nc2c(s1)CN(S(=O)(=O)c1ccc(C)cc1)CC2	-5.5	5.3
COc1ccc(/C=C2\C=C(c3ccccc3)N(c3ccc(C(=O)O)cc3)C2=O)cc1	-0.1	33.0
CN1C(=O)CSC1=Nc1ccc(Sc2ccc([N+](=O)[O-])cc2)cc1	12.5	10.0
COc1ccc(NC(=O)N2CCc3cn(CC(C)C)c4cccc(c34)C2)cc1OC	-0.8	28.8
COc1ccc(NC(=O)C2CC(=O)N(C)C(=Nc3ccc(Cl)c(C(F)(F)F)c3)S2)cc1 (stereo unspecified)	7.1	5.0
COc1cc(/C=C(\C#N)c2nc(-c3ccccc3)cs2)ccc1O	-2.8	97.0*
O=C(c1ccsc1)N1CCCN(C2CCN(Cc3ccc(F)cc3)C2=O)CC1 (stereo unspecified)	-1.3	18.7
COc1ccc(/C=C2\C=C(c3ccccc3)N(c3ccc(N(C)C)cc3)C2=O)cc1	2.4	36.0
O=C(O)c1ccc(-c2nc3ccc(-c4ccc5nc(-c6ccc(C(=O)O)cc6)[nH]c5c4)cc3[nH]2)cc1	85.7*	/
O=C(NCCCN1CCCC1)C1CCN(c2nc3cccnc3s2)CC1	-5.7	-10.6
COc1ccc(NCc2ccc(SC)cc2)cc1OC	0.2	80.5*
O=C(NCCCn1ccnc1)c1ccc(Cl)cc1	2.1	-3.5
O=C(CCn1c(N2CCCC2)nc2ccccc2c1=O)NCc1ccc(F)cc1	-3.3	4.2
CCCN(Cc1ccsc1)C(=O)c1ccc(OC)c(OC)c1OC	-4.4	-9.8
Cc1c(CC(Cl)(Cl)Cl)c2c(n1-c1ccccc1[N+](=O)[O-])CCCC2=O	-6.1	33.0
CC(C)NC(=O)c1c(O)c2cccc3c2n(c1=O)CC3	1.6	7.0
O=C(CSc1cn(Cc2ccc(F)cc2)c2ccccc12)N1CCCCCC1	-8.1	70.0*
N#Cc1c(N)nc(SCC(=O)c2ccc(Br)cc2)c(C#N)c1-c1ccccc1	-12.2	-8.0
